Data from PubChem BioAssay.
Where “and” joins values, the source holds several entries; their conditions need not be identical. Equal entries are not always repeated. A number with no mark means an inactive call.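 How the source made its calls: active means aptamer binding inhibition above 30%, about 3 SD of noise from non-fluorescent compounds; inactive means inhibition at or below 30%.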

Each compound was assayed against Beta-adrenergic receptor kinase 1 (Homo sapiens) (UniProt P25098) (assay: GRK2 binders displacing RNA aptamer, biochemical, validation, human GRK2, bead flow cytometry (AID 488806)). Conditions: bead-bound GRK2, FAM-aptamer displacement, at 10 µM, hits give high values.
Sequence of Beta-adrenergic receptor kinase 1 (Homo sapiens) (P25098 whole entry, looked up): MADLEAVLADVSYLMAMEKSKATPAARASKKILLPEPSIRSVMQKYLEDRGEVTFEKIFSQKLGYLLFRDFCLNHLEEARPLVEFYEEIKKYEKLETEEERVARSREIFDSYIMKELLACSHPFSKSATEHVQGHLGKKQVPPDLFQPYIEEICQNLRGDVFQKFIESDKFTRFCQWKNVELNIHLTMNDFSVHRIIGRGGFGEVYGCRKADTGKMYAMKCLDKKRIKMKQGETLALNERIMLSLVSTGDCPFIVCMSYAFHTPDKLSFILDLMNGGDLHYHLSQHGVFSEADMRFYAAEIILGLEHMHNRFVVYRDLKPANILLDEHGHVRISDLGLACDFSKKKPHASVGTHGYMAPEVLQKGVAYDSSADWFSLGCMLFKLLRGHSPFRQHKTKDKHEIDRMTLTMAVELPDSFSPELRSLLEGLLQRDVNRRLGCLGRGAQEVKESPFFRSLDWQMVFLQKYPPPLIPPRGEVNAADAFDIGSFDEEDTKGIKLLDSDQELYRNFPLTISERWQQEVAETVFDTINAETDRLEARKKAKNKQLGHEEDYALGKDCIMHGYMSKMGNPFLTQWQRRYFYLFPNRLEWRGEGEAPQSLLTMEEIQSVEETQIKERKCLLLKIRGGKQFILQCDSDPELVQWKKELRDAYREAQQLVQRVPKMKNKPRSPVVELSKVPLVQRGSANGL
With `NS(=O)(=O)c1cc2c(cc1Cl)NC(C1C[C@H]3C=C[C@@H]1C3)NS2(=O)=O` (some centres undefined) the aptamer binding inhibition was 2%. Compound `CC(=O)NC1C(OCc2ccccc2)OC(COC(C)=O)C(OC(C)=O)C1OC(C)=O` (centres undefined) has an aptamer binding inhibition of 2%. Work on `O=CNC1CCCc2c1[nH]c1ccc(Cl)cc21` (centres undefined) yielded an aptamer binding inhibition of 2%. `O=C(O)CP(=O)(O)O` showed an aptamer binding inhibition of 6%. For `Cc1cccc(Nc2ccccc2C(=O)O)c1C`, the aptamer binding inhibition was -1%. `CC1(C)CC(NCc2ccccc2)CCO1` (centres undefined) showed an aptamer binding inhibition of 0%. With `Cc1ccccc1C(=O)NCC(=O)O` the aptamer binding inhibition was 5%. `CCOc1cc2c3c(c1)C(C)=CC(C)(C)N3C(=O)C2=O` was tested, and the aptamer binding inhibition was 0%. Compound `O=C(N1CCCC1)C12CC3CC(C1)CC(C(=O)N1CCCC1)(C3)C2` has an aptamer binding inhibition of -1%. For `O=C(NC(Nc1ccccn1)C(Cl)(Cl)Cl)c1ccccc1` (centres undefined), the aptamer binding inhibition was -1%. Work on `COc1cc(NC(=S)NC(=O)c2cccs2)ccc1NC(=O)C(C)C` yielded an aptamer binding inhibition of 3%. For `COc1ccc(CCN(C)CCCC(C#N)(c2cc(OC)c(OC)c(OC)c2)C(C)C)cc1OC` (centres undefined), the aptamer binding inhibition was 1%. Compound `O=C1C(Cc2c[nH]c3ccccc23)NC(=S)N1Cc1ccccc1` (centres undefined) has an aptamer binding inhibition of 1%. Work on `CC(C)(C)C(=O)NC(=S)NNC(=O)c1ccncc1` yielded an aptamer binding inhibition of -5%. Compound `CCOC(=O)N1CCN(Cc2nc(Cc3cccc(F)c3)no2)CC1` has an aptamer binding inhibition of 5%. In the case of `C[C@@H]1C[C@H](Nc2ccccc2)c2ccccc2N1C(=O)c1cccnc1`, the aptamer binding inhibition is reported as 4%. With `OC(CCN1CCCC1)(c1ccccc1)C1CCCCC1` (centres undefined) the aptamer binding inhibition was -1%. `Cc1cc(Cl)cc2c1NC(=O)[C@]21[C@@H]2C(=O)N(Cc3ccccc3)C(=O)[C@@H]2[C@@H]2CCCN21` showed an aptamer binding inhibition of 6%. In the case of `O=C(/C=C/c1ccco1)Nc1ccccc1C(=O)O`, the aptamer binding inhibition is reported as 11%. `CC(C)c1ccc(/C=C/C(=O)O)cc1` showed an aptamer binding inhibition of 3%. With `CCN(CC)CC(=O)Nc1c(C)cccc1C` the aptamer binding inhibition was 5% and 0%. `CC1=C(C)C(=O)C(CCCCC#CCCCC#CCO)=C(C)C1=O` was tested, and the aptamer binding inhibition was 4%. In the case of `COc1cc(C=NCC2OCCc3ccccc32)cc(OC)c1` (centres undefined), the aptamer binding inhibition is reported as 4%. `CN(C)CCCN1c2ccccc2CCc2ccccc21` was tested, and the aptamer binding inhibition was -2%. Work on `COc1ccc2nc(S(=O)Cc3ncc(C)c(OC)c3C)[nH]c2c1` (centres undefined) yielded an aptamer binding inhibition of 2%. In the case of `COc1ccc(CNCCC2(C(C)C)CCOC(C)(C)C2)cc1` (centres undefined), the aptamer binding inhibition is reported as 3%. Compound `COc1cccc(CN2C(=O)N(C(C)C)C(N(O)C(=O)NC(C)C)C2(C)C)c1OC` (centres undefined) has an aptamer binding inhibition of -1%. For `Cc1ccc(S(=O)(=O)N[C@@H](Cc2ccccc2)C(=O)CCl)cc1`, the aptamer binding inhibition was 8%. `COCCN(CCOC)Cc1c(C)[nH]c2c(C)c(C)ccc2c1=O` showed an aptamer binding inhibition of 0%. Work on `CCOC(=O)C(NC(=O)CCC(=O)Nc1ccc(S(N)(=O)=O)cc1)C(O)c1ccccc1` (centres undefined) yielded an aptamer binding inhibition of 6%. In the case of `Cc1ccccc1N1C(N)=NC(N)=NC1(C)C`, the aptamer binding inhibition is reported as 0%. `CC1Cc2ccccc2N1NC(=O)c1ccc(Cl)c(S(N)(=O)=O)c1` (centres undefined) showed an aptamer binding inhibition of 1%. `CC1=C(/C=C/C(C)=C/C=C/C(C)=C/C(=O)O)C(C)(C)CCC1` gave an aptamer binding inhibition of 1%. With `N/C(=N\OC(=O)/C=C/c1ccccc1)c1ccc(Br)cc1` the aptamer binding inhibition was 3%. Compound `CCOc1ccc(C(=O)C(C)=O)c(OCC)c1` has an aptamer binding inhibition of 2%. With `COc1ccc(C=O)c(OC)c1` the aptamer binding inhibition was 1%. In the case of `CC1=NN(c2ccccc2)C(=O)C1`, the aptamer binding inhibition is reported as -3%. `COCC1CCCN(Cc2cn[nH]c2-c2cc3ccccc3o2)C1` (centres undefined) showed an aptamer binding inhibition of 2%. With `CC1(C)CC(=O)C(C2=NC(C)(C)Cc3ccccc32)=C(O)C1` the aptamer binding inhibition was 4%.
